From PubChem BioAssay (NCI)
Compounds without any hit were thinned out: in the full panel of roughly 83,000, 20% have a hit.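 How to read the values: 0–100, growth inhibition (40 = 60% inhibited); 0, no net growth; -100 to 0, cell death (-40 = 40% of starting cells died; -100 = all dead).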 Values without a mark were called inactive. Active and inactive are the calls of the source. Rule for the calls: active = growth percent below 10; inactive = the rest.

System: LOX IMVI melanoma
Experiment: NCI-60 one-dose screen, 48 h (100 = growth as untreated, 0 = no growth, -100 = all killed)
Conditions: 10 µM

SMILES | growth
Cc1c(O)cnc2nn(-c3ccccc3)c(=N)n12 | 102%
CC[N+](C)(CC)CCO | 101%
CCOC(=O)C/C(C)=N\O | 100%
COc1cc(CCN=Cc2ccccc2O)c([N+](=O)[O-])cc1OC | 99.4%
O=[N+]([O-])c1ccc(CO)cc1 | 99.2%
O=C(Nc1ccccc1C(=O)NCC1CC1)c1cccs1 | 102%
COc1cc(CN)ccc1O | 89.8%
N#CC(=Nc1cccc(F)c1)C1=C(O)c2ccccc2C1=O | 91.1%
CC(=O)OCC1OC(OC2=C(CC=C(C)C)C(=O)c3ccccc3C2=O)C(OC(C)=O)C(OC(C)=O)C1OC(C)=O (centres undefined) | 6.88% (active)
O=[N+]([O-])c1ccccc1S(=O)c1ccccc1[N+](=O)[O-] | 70%
CC(=O)OCC1CCCO1 (centres undefined) | 98%
CC(C(=O)O)(C1CCCCC1)C1(O)CCCCC1 (centres undefined) | 95.3%
COc1cc(/C=C/C(=O)c2ccccc2)cc(OC)c1OC | 2.98% (active)
O=C1OC(c2ccc(F)cc2)CC1CN1CCOCC1 (centres undefined) | 89.2%
OC1OC(COC(c2ccccc2)(c2ccccc2)c2ccccc2)C(O)C(O)C1O (centres undefined) | 93.6%
O=C(NCCNC(=O)c1ccc(Cl)cc1Cl)c1ccc(Cl)cc1Cl | 94.9%
CC(C)(N)COS(=O)(=O)O | 113%
C=CCCCCCCCCCOC(C)=O | 99.2%
O=C(NCc1ccco1)Nc1c(Cl)cc(Cl)cc1Cl | 99.3%
CCOC(=O)C1=C(Nc2ccc(Br)cc2)C(=O)N(CC)C1 | 94.3%

SMILES | growth
CN(C)c1ccc(C(c2ccc(O)cc2)c2ccc(N(C)C)cc2)cc1 | 88%
S=C1NCc2cncnc2N1 | 104%
C/C(=N\NC(=O)c1ccccc1N)c1ccccc1O | 36.7%
CC(C)(C)n1nc(C2CC2)c(Br)c1NC(=O)c1ccccc1F | 99.1%
O=C(O)CCC(NC(=O)OCc1ccccc1)C(=O)O (centres undefined) | 98.9%
Nc1ccccc1SC(CC(=O)c1ccccc1)c1c(Cl)cccc1Cl (centres undefined) | 22.7%
O=C(O)CSCSCC(=O)O | 97.3%
NC(CSC(c1ccccc1)(c1ccccc1)c1ccccc1)C(=O)O (centres undefined) | 38.2%
CCCCC1C(=O)N(c2ccccc2)N(c2ccccc2)C1=O | 99.4%
CCCC[P+](c1ccccc1)(c1ccccc1)c1ccccc1 | 41%
CC(CN1CCCCC1)NC(=O)c1scnc1-c1ccccc1 (centres undefined) | 95.2%
COc1ccc(C(=O)C(Br)C(Br)C(=O)O)cc1 (centres undefined) | 97.7%
CCOC(=O)c1coc(C(=O)OCC)c1C(=O)OCC | 108%
O=C(OCC(O)C1OC(c2ccccc2)OC(COC(=O)c2ccccc2)C1O)c1ccccc1 (centres undefined) | 108%
COc1ccc(/C(C#N)=C2C=C/C(=N/O)c3ccccc3\2)cc1 | 9.34% (active)
Nc1ccc(N)c([N+](=O)[O-])c1 | 100%
Cc1ccccc1C1N=C2Oc3ccccc3C=C2C(=O)N1 (centres undefined) | 57.3%
O=C(Nc1ccccc1)OCCc1ccccc1 | 107%
Cc1cc(/C=C/c2ccc3cc(N(C)C)ccc3[n+]2C)c(C)n1-c1ccccc1 | -38% (active)
